The panel holds about 83,000 compounds, 20% with a hit somewhere; the sample as a whole holds those more often.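 Treatment: one concentration, 48 hours, 96-well format. Scoring: percent growth, with anything below 10 considered active.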 Calls of active or inactive are those of the source.

The test system of the test is SK-MEL-28 melanoma. Briefly: NCI-60 one-dose screen, 48 h (100 = growth as untreated, 0 = no growth, -100 = all killed). As to conditions: 10 µM unless noted.
As for `Cn1/c(=N\N=C\c2ccccc2OCCO)sc2ccccc21`, the growth was 124% (inactive).

For `C=C1C(=O)C2CCC1C2` (configuration not stated), the growth was 119% (inactive).

For `CC(C)C(C)(C)C(=O)C(C)(C)C(C)(C)C`, the growth is 104% (inactive).

In the case of `Cc1ccc(OC(=O)c2ccccc2)cc1`, the growth is 120% (inactive).

On to `CCOC(=O)c1cc(Cl)c(O)c(Cl)c1`, for which the growth is 106% (inactive).

Take `C[n+]1cc2cc3c(cc2c2ccccc21)OCO3`: the growth was 45.6% (inactive).

As for `Cc1ccc(Cc2ccc(C)cc2)cc1`, the growth was 107% (inactive).

For `NCCCN1CCCC1=O`, the growth is 111% (inactive).

`CCCCCCCCCCCCCCCCCCSC(=N)N`: the growth is 93.5% (inactive).

Take `C=C1C(=O)C2CCN1CC2`: the growth was 95.6% (inactive).

Regarding `Cc1ccc[n+](CCC(N)=O)c1`, the growth is 99.9% (inactive).

With `N#CC1(O)CCCCC1`, the growth was 109% (inactive).

Take `CCOC(=O)CO`: the growth is 114% (inactive).

Take `CCOC(=O)N[C@H]1CCc2cc(OC)c(OC)c(OC)c2-c2ccc(SC)c(=O)cc21`: the growth is 60.1% (inactive).

Take `CC1CCC(C)(C)c2ccccc21` (configuration not stated): the growth is 97.3% (inactive).

As to `O=C1C=Cc2ccccc2/C1=C/c1[nH]c(=O)[nH]c1O`, the growth was 30.6% (inactive).

For the molecule `CCN(CC)CCCC(C)NC(=S)N/N=C(\C)c1ccccn1` (configuration not stated), the growth is 67.5% (inactive).

For the molecule `Cn1c(=O)c2[nH]c(CC(=O)O)nc2n(C)c1=O`, the growth was 101% (inactive).

For `Cc1ccc(/C=N/NC(N)=S)s1`, the growth is 113% (inactive).

On to `CCNC(=O)Oc1ccc[nH]c1=O`, for which the growth was 125% (inactive).

With `Cc1cccc(C)c1NC(=S)/N=C\c1c(O)[nH]c(=O)[nH]c1=O`, the growth is 111% (inactive).

`Cc1ccc(C)c(CCO)c1`: the growth is 105% (inactive).

With `O=C(OCC1CCCO1)c1ccc([N+](=O)[O-])cc1` (configuration not stated), the growth was 108% (inactive).

Consider `CC(=O)c1cccc(NS(=O)(=O)c2ccc(C)cc2)c1`, for which the growth is 78.5% (inactive).

`CCCNS(=O)(=O)c1ccc(Cl)cc1`: the growth is 108% (inactive).

On to `COc1nc(Nc2cccc(C(F)(F)F)c2)nc(OC)n1`, for which the growth was 109% (inactive).

For the molecule `COC1OC(C(COC(C)=O)OC(C)=O)C(OC(C)=O)C(OC(C)=O)C1OC(C)=O` (configuration not stated), the growth is 105% (inactive).

In the case of `NC(=O)c1cc2c3ccccc3ccn2c1-c1ccccc1`, the growth is 105% (inactive).

Turning to `Clc1ccc(/C=C/c2ccccn2)cc1`, the growth was 99% (inactive).

Turning to `CC(=O)c1cccc(N(C)S(=O)(=O)c2ccc(C)cc2)c1`, the growth is 93.6% (inactive).

Take `Cc1onc(-c2c(F)cccc2Cl)c1-c1ncc(-c2ccc(Br)cc2)o1`: the growth was 50.3% (inactive).

Consider `O=S(=O)(O)C(C(I)I)S(=O)(=O)O`, for which the growth was 114% (inactive).

Take `Clc1ccc(-c2noc(/C=C\c3ccccc3)n2)cc1`: the growth was 106% (inactive).

On to `BrCc1cccc(C[P+](c2ccccc2)(c2ccccc2)c2ccccc2)c1`, for which the growth is 67.6% (inactive).

For the molecule `CCCC(OC(C)=O)c1ccc2c(c1)OCO2` (configuration not stated), the growth is 106% (inactive).

Take `CC(=O)Nc1ccc(C(=O)c2ccc(S(=O)(=O)Nc3ccccc3)cc2)cc1`: the growth was 114% (inactive).

In the case of `O=C1NC(=O)/C(=C\c2ccncc2)N1`, the growth is 101% (inactive).

The values above are taken from PubChem BioAssay (NCI).
